Measured values from PubChem BioAssay (EPA / NIEHS).
The source made the active and inactive calls. Rule for the calls: active = hit-call score of the fitted dose curve at least 0.9, where 1 is the maximum; inactive = score below 0.9.

Key:
Settings in all cases: mRNA level, 48 h; actives raise or lower the signal
[1] = read-out: succinate dehydrogenase complex iron sulfur subunit B (SDHB), SDHB (gene 6390); assay: LTEA_HepaRG_SDHB: Life Technologies and Expression Analysis (LTEA) Assay for succinate dehydrogenase complex iron sulfur subunit B (SDHB) using HepaRG (AID 2283528)
Summary of the method: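 Readout is SDHB transcript level by qRT-PCR, normalised to three housekeeping genes and fitted bidirectionally against 0.5% DMSO vehicle. Human HepaRG cells were treated for 48 h at up to 100 uM.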

[2] = read-out: solute carrier (SLCO1B1), SLCO1B1 (gene 10599); assay: LTEA_HepaRG_SLCO1B1: Life Technologies and Expression Analysis (LTEA) Assay for solute carrier (SLCO1B1) using HepaRG (AID 2283530)
Summary of the method: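 Human HepaRG cultures treated for 48 h with an eight-concentration half-log series topping at 100 uM; SLCO1B1 measured by qRT-PCR and fitted bidirectionally relative to DMSO.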

[3] = read-out: sulfotransferase 2A1 (SULT2A1), SULT2A1 (gene 6822); assay: LTEA_HepaRG_SULT2A1: Life Technologies and Expression Analysis (LTEA) Assay for sulfotransferase 2A1 (SULT2A1) using HepaRG (AID 2283531)
Summary of the method: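 Gene-expression endpoint in a human liver cell line: SULT2A1 mRNA change after 48 h chemical treatment, curves fitted in both directions relative to 0.5% DMSO vehicle. Concentrations spanned eight half-log steps from 100 uM.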

[4] = read-out: Transforming Growth Factor (TGFA), TGFA (gene 7039); assay: LTEA_HepaRG_TGFA: Life Technologies and Expression Analysis (LTEA) Assay for Transforming Growth Factor (TGFA) using HepaRG (AID 2283532)
Summary of the method: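 HepaRG (human liver line), 48 h exposure, 8 conc. half-log down from 100 uM, 0.5% DMSO vehicle, duplicates; serum-free induction medium. TGFA mRNA by TaqMan qRT-PCR, ACTB/GAPDH/POLR2A normalization; gain/loss fit vs DMSO.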

[5] = read-out: Transforming Growth Factor (TGFB1), TGFB1 (gene 7040); assay: LTEA_HepaRG_TGFB1: Life Technologies and Expression Analysis (LTEA) Assay for Transforming Growth Factor (TGFB1) Transporter using HepaRG (AID 2283533)
Summary of the method: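 Eight-point concentration-response (max 100 uM, half-log) in HepaRG under serum-free induction conditions, 48 h. TGFB1 mRNA by qRT-PCR, housekeeping-normalized.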

TIMP1, TIMP1 (gene 7076) = assay: LTEA_HepaRG_TIMP1: Life Technologies and Expression Analysis (LTEA) Assay for TIMP1 using HepaRG (AID 2283534)
Summary of the method: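 TIMP1 induction or repression in HepaRG cells after 48 h chemical exposure (eight concentrations, highest 100 uM), assessed by normalized qRT-PCR with bidirectional fitting to DMSO controls.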

[6] = read-out: Tumor necrosis factor receptor 1 (TNFRSF1A), TNFRSF1A (gene 7132); assay: LTEA_HepaRG_TNFRSF1A: Life Technologies and Expression Analysis (LTEA) Assay for Tumor necrosis factor receptor 1 (TNFRSF1A) using HepaRG (AID 2283535)
Summary of the method: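 Assay uses 48 h chemical treatment of differentiated HepaRG monolayers, tested in duplicate at eight concentrations from 100 uM downward in 0.5% DMSO. mRNA is normalized to ACTB, GAPDH and POLR2A, with induction or suppression fitted relative to vehicle.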

[7] = read-out: Thyroid Hormone Responsive (THRSP), THRSP (gene 7069); assay: LTEA_HepaRG_THRSP: Life Technologies and Expression Analysis (LTEA) Assay for Thyroid Hormone Responsive (THRSP) using HepaRG (AID 2283536)
Summary of the method: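 mRNA induction or loss relative to 0.5% DMSO vehicle was fitted bidirectionally across an eight-point curve whose highest exposure was 100 uM. Human HepaRG liver cells received chemicals in duplicate over 48 h before RNA extraction.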

[8] = read-out: Cellular tumor antigen p53 (Homo sapiens) (UniProt P04637); assay: LTEA_HepaRG_TP53: Life Technologies and Expression Analysis (LTEA) Assay for Tumor Protein P53 (TP53) using HepaRG (AID 2283537)
Summary of the method: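 Read-out is TP53 transcript level by microfluidic qRT-PCR, normalised to three housekeeping genes and fitted bidirectionally against DMSO. Human HepaRG cells received compounds for 48 h, highest concentration 100 uM.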

[9] = read-out: Signal transducer and activator of transcription 3 (Homo sapiens) (UniProt P40763); assay: LTEA_HepaRG_STAT3: Life Technologies and Expression Analysis (LTEA) Assay for Signal transducer and activator of transcription (STAT3) using HepaRG (AID 2283529)
Summary of the method: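 Read-out is STAT3 mRNA level by qRT-PCR, normalized to three housekeeping genes, in human HepaRG liver cells treated for 48 h. Concentrations ran from 100 uM downward in half-log steps; curves were fitted for gain or loss relative to 0.5% DMSO.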

Measured: AC50

Sequence of Signal transducer and activator of transcription 3 (Homo sapiens) (P40763 whole entry, looked up): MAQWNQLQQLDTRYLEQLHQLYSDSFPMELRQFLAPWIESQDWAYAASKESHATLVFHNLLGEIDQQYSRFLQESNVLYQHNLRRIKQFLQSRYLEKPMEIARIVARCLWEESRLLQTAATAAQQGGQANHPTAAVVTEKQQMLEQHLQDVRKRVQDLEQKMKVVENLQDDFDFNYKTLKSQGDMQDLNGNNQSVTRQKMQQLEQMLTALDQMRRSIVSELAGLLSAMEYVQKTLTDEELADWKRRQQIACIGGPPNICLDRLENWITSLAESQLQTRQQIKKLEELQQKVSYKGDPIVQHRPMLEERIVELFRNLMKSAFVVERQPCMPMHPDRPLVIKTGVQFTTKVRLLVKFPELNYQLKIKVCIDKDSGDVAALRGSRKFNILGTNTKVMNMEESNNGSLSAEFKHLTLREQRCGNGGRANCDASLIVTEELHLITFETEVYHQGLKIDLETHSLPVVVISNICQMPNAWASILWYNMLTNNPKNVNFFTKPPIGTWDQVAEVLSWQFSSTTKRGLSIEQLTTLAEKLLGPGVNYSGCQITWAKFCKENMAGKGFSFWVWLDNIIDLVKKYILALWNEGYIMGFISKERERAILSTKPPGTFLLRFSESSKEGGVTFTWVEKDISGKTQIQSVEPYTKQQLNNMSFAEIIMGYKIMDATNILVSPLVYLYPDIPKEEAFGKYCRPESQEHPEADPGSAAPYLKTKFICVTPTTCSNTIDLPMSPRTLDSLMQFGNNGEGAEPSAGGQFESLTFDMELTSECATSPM
Sequence of Cellular tumor antigen p53 (Homo sapiens) (P04637 whole entry, looked up): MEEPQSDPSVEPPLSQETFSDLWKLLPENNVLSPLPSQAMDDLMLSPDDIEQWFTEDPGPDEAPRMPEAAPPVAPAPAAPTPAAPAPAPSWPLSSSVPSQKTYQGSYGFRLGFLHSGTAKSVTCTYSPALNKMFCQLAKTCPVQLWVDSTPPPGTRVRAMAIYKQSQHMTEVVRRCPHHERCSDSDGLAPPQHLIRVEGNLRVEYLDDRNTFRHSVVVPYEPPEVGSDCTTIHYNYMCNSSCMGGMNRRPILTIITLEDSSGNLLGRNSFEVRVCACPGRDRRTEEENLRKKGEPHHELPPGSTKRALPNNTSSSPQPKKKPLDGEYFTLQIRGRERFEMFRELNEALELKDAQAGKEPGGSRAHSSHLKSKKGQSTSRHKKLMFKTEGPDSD

CC1=C(/C=C/C(C)=C/C=C/C(C)=C/C(=O)O)C(C)(C)CCC1
active: [1] 1.09 µM | [2] 11.5 µM | [3] 0.812 µM
not listed: [9]
inactive: all other assays above

C[C@@H]1C[C@H]2[C@@H]3CCC4=CC(=O)C=C[C@]4(C)[C@@]3(F)[C@@H](O)C[C@]2(C)[C@@]1(O)C(=O)COP(=O)(O)O
not listed: [9]
inactive: all other assays above

CC(=O)CC(C)(C)O
not listed: [9]
inactive: all other assays above

CCCOc1sc(C(=O)N2CCC(c3cc(CN)ccc3F)CC2)c(C)c1Br
not listed: [1]
inactive: all other assays above

CCCCCCCCCCCCN1CCCC1=O
not listed: [1]
inactive: all other assays above

O=[N+]([O-])c1ccc(O)cc1
inactive: all assays above

OC1CCCCC1
not listed: [9]
inactive: all other assays above

CCCOC(=O)c1ccc(O)cc1
active: [6] 0.779 µM
inactive: all other assays above

C#C[C@]1(O)CC[C@H]2[C@@H]3CCC4=CC(=O)CC[C@@H]4[C@H]3CC[C@@]21C
active: [3] 15.9 µM | [7] 0.0729 µM
not listed: [9]
inactive: all other assays above

CCCCCCCCCCCCCCCS(=O)(=O)Oc1ccccc1
not listed: [1]
inactive: all other assays above

Nc1cccc2c(N)cccc12
active: [2] 9.92 µM | [7] 10.9 µM
not listed: [9]
inactive: all other assays above

Oc1cccc(O)c1
not listed: [9]
inactive: all other assays above

CCc1ccc(CCOc2ccc(CC3SC(=O)NC3=O)cc2)nc1 (configuration not stated)
inactive: [1] | [5] | TIMP1, TIMP1 (gene 7076) | [6]
active: [2] 67.5 µM | [3] 81.1 µM | [4] 24 µM | [7] 83.8 µM | [8] 80.4 µM

COCC(C)OCC(C)O (configuration not stated)
not listed: [9]
inactive: all other assays above

CC#C[C@]1(O)CC[C@H]2[C@@H]3CCC4=CC(=O)CCC4=C3[C@@H](c3ccc(N(C)C)cc3)C[C@@]21C
active: [2] 84.2 µM | [3] 57.4 µM | [4] 44.9 µM | [5] 3.49 µM | TIMP1, TIMP1 (gene 7076) 83.9 µM | [7] 11.3 µM | [8] 20.4 µM
inactive: [9] | [6]

c1ccc2cc3c(ccc4ccccc43)cc2c1
inactive: [4] | [5] | [6] | [8]
active: [9] 8.31 µM | [2] 8.09 µM | [3] 13.3 µM | TIMP1, TIMP1 (gene 7076) 10.2 µM | [7] 5.27 µM

CC(C)CCCCCCOC(=O)CCCCC(=O)OCCCCCCC(C)C
not listed: [1]
inactive: all other assays above

O=C(O)Cc1cc(I)c(Oc2cc(I)c(O)c(I)c2)c(I)c1
active: [1] 62.9 µM | [2] 56.2 µM | [3] 52.4 µM | [5] 56.4 µM | [6] 55.3 µM | [7] 56 µM | [8] 59.1 µM
inactive: [4] | TIMP1, TIMP1 (gene 7076)

CCCCC(CC)COC(=O)CCCCC(=O)OCc1ccccc1 (configuration not stated)
not listed: [9]
inactive: all other assays above

OCCC(F)(F)C(F)(F)C(F)(F)C(F)(F)C(F)(F)C(F)(F)C(F)(F)C(F)(F)F
inactive: all assays above

O=C(OCCOCCOC(=O)c1ccccc1)c1ccccc1
not listed: [9]
inactive: all other assays above

CC(C)(C)c1cc(C(C)(C)C)c(O)c(C(C)(C)C)c1
active: [7] 17.9 µM
inactive: all other assays above

CC(C)(C)c1cccc(C(C)(C)C)c1O
not listed: [9]
inactive: all other assays above

CCCCCCCCC(=O)O
not listed: [1]
inactive: all other assays above

COc1ccc([N+](=O)[O-])cc1N
active: [7] 9.92 µM
not listed: [1]
inactive: all other assays above

CC[C@H](c1ccc(O)cc1)[C@@H](CC)c1ccc(O)cc1
inactive: [4] | TIMP1, TIMP1 (gene 7076) | [7]
active: [1] 79.4 µM | [9] 93.8 µM | [2] 92.8 µM | [3] 79.7 µM | [5] 79.5 µM | [6] 93.4 µM | [8] 80.1 µM

c1ccc2c(c1)ccc1ccccc12
inactive: all assays above

N#C[C@@H]1CC(F)(F)CN1C(=O)CNC1CC2CCC(C1)N2c1ncccn1 (some centres not stated)
not listed: [9]
inactive: all other assays above

CCOC(=O)CC(O)(CC(=O)OCC)C(=O)OCC
not listed: [9]
inactive: all other assays above
